Screening data from PubChem.
Cy5 interf NS3h: counter-screen for HCV NS3 helicase inhibitors: fluorescence interference; Cy5-dT15 DNA with NS3h; actives lie on both sides; signal over control mean, under 1 quenches; actives 6% (n = 16,000); fluorescence interference ratio at 100 µM;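 active means compound fluorescence over control fluorescence at most 0.8, a quencher, or at least a set upper limit, an enhancer; inactive means ratio between 0.8 and the set upper limit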
HCV NS3h FP: hepatitis C NS3 helicase inhibition, primary screen; NS3h Cy5-dT15 DNA binding, fluorescence polarization; inhibition, % at 100 µM; actives 1.6% (n = 16,000);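 active means inhibition above the average over every tested compound plus 3 SD, cut at about 40% in these data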
An asterisk follows results filed as active. Most compounds without a hit are left out; they make up all but 6.8% or so of the library.

SMILES	Cy5 interf NS3h	HCV NS3h FP
COc1ccccc1CC(=O)Nc1ccc(Br)cc1C(=O)O	1	3
CC(=O)N1C(=O)/C(=C/C(=O)c2ccccc2)c2ccccc21	0.79*	9
O=C(NCCO)C(=O)NCc1ccccc1	1.2	7
Cc1ccc(S(=O)(=O)Nc2ccccc2/C=N\n2cnnc2)cc1	1.1	4
O=C1NC(=O)N(c2ccccc2)C(=O)/C1=C\c1ccc(OCCOc2ccccc2)cc1	0.94	11
CCCCOC(=O)c1ccc(NC(=O)C2CC(C)=C(C)CC2C(=O)O)cc1 (stereo not given)	1	3
CCc1ccc(C(=O)CC2(O)C(=O)Nc3ccccc32)cc1 (stereo not given)	1	0
N/C(Cc1cccc2ccccc12)=N/OC(=O)c1ccco1	1.1	17
COc1cc(/C=C2\SC(=S)NC2=O)ccc1Oc1ccc([N+](=O)[O-])cn1	0.89	-3
COCCNC(=O)Nc1ccc2nccnc2c1	1	3
COc1cc(/C=C2/C(=O)NC(=O)N(c3cccc(C)c3)C2=O)ccc1OCCOc1ccc([N+](=O)[O-])cc1	0.89	40
COc1ccc(C2CC(C(F)(F)F)n3nc(C(=O)O)cc3N2)cc1OC (stereo not given)	0.65*	-1
CC(C)c1ccc(/C=C(\NC(=O)c2ccccc2)C(=O)NC2CCS(=O)(=O)C2)cc1 (stereo not given)	0.86	10
Cc1nc2c(C)c(-c3ccccc3)[nH]n2c(=O)c1C	1.1	20
COc1cc(C2=N/C(=C\N(C)C)C(=O)O2)cc(OC)c1OC	1	4
CCOc1ccc(-c2cc(C)n3nc(C(=O)Nc4cc(OC)c(Cl)cc4OC)cc3n2)cc1	1.1	-9
COc1cc(/C=C2/SC(=S)N(CC(=O)Nc3cccc(C(=O)O)c3)C2=O)cc(OC)c1OC	1	15
O=C(COc1ccccc1)Nc1ccc(Cc2ccncc2)cc1	0.71*	20
O=C(Nc1nc2ccccc2n1Cc1ccccc1Cl)c1ccc(Cl)cc1	0.88	-8
Cn1c(CC(O)(c2ccccc2)c2ccccc2)nc2ccccc21	1.1	12
O=[N+]([O-])c1ccc(-c2cc(-c3ccc(I)cc3)n[nH]2)cc1	1.2*	4
CCc1ccc(N2CC(C(=O)Nc3c(CC)cccc3CC)CC2=O)cc1 (stereo not given)	1.1	-2
Clc1ccc(-c2ccc(/C=N/n3cnnc3)o2)c(Cl)c1	0.71*	-9
CCOc1ccc(NC(=O)CN(c2ccc(Cl)cc2)S(C)(=O)=O)cc1	1.1	2
CC1CCN(C(=O)c2ccc(I)cc2)CC1	0.99	5
SMILES	Cy5 interf NS3h	HCV NS3h FP
COc1ccc(N(CC(O)CN(Cc2ccccc2)Cc2ccccc2)S(=O)(=O)c2ccc(C)cc2)cc1 (stereo not given)	0.96	10
C=C(C)c1cccc(C(C)(C)NC(=O)N2CCN(C/C=C/c3ccccc3)CC2)c1	0.65*	10
COc1ccc(C2=C/C(=C/c3ccc([N+](=O)[O-])cc3)C(=O)O2)c(OC)c1	0.67*	9
O=C(COc1ccc2c(c1)oc(=O)c1ccccc12)c1ccccc1	1.4*	-72
COc1cc(/C=C2\C(=O)N(c3ccc(S(N)(=O)=O)cc3)N=C2C)cc(I)c1O	1	12
CCCc1c(C)c2c(OCC(=O)O)cc(OCC(=O)O)cc2oc1=O	0.76*	13
CC1CC(C)CN(C(=O)c2ccc(Cl)cc2)C1 (stereo not given)	1	-5
O=C1CC(c2ccccc2)CC2=C1C(c1cccc([N+](=O)[O-])c1)Nc1ccc(C(=O)c3ccccc3)cc1N2 (stereo not given)	0.69*	14
CCc1ccc(OCC(=O)Nc2cccc(OC)c2)cc1	0.74*	14
O=C(C=C(O)c1ccc(F)cc1)C(F)(F)F	0.94	6
COc1ccc(N2C(=O)C3C4C=CC(C5CC45)C3C2=O)c([N+](=O)[O-])c1 (stereo not given)	0.98	6
Cc1ccc(NC(=S)NC(=O)C(=O)Nc2ccccc2)cc1	0.72*	10
COc1ccc(N2C(=O)C(Cl)=C(Nc3ccc(C)c(Cl)c3)C2=O)cc1	0.97	7
COC(=O)C1=C(C)NC2=C(C(=O)CC(C)(C)C2)C1c1ccccc1I (stereo not given)	0.89	3
Clc1ccc(/C=N\n2cnnc2)cc1	1.1	1
CC1=C(C#N)c2nc(N)c(C#N)c(C)c2/C1=C\c1ccc(I)o1	1.1	2
O=C1NC(=O)N(c2ccc(Cl)cc2)C(=O)/C1=C\c1ccc(-c2ccc([N+](=O)[O-])cc2)o1	1	8
Cc1ccc(N2NC(=O)/C(=C/c3ccc(C)c([N+](=O)[O-])c3)C2=O)cc1Cl	0.93	28
CC1CCCC(C)N1C(=O)COc1ccc2ccccc2c1 (stereo not given)	1	7
CC(=O)/C(C)=C(\NC(=O)c1ccccc1)c1ccccc1	1.1	9
Cc1cccc(N(CC(O)CN(Cc2ccccc2)Cc2ccccc2)S(=O)(=O)c2ccccc2)c1 (stereo not given)	0.7*	21
O=C(/C=C/c1ccccc1)Nc1ccc([N+](=O)[O-])cc1	0.92	40
CCN1C(=O)C(=Cc2ccc(OC)cc2OC)C(=O)NC1=S	0.9	40
Cc1ccc(S(=O)(=O)N(Cc2ccccc2)c2ccccc2C(=O)NCC(C)C)cc1	0.87	34
Cc1ccc(NC(=O)c2ccc(C(=O)O)cc2C(=O)O)c(C)c1	1	0
SMILES	Cy5 interf NS3h	HCV NS3h FP
CCCC(=O)c1ccc(N2CCN(C(=O)CCC)CC2)c(F)c1	0.75*	14
COc1ccc(Br)cc1/C=C1/SC(=S)N(Cc2ccccc2)C1=O	0.69*	1
O=C1N/C(=N/N=C\c2ccccc2O)SC1Cc1ccc(Br)cc1 (stereo not given)	1.1	52*
Cc1cc([N+](=O)[O-])ccc1NC(=O)c1ccccc1	1	-19
COc1cc(/C=C2/SC(=S)N(CCC(=O)Nc3ccc(C(C)=O)cc3)C2=O)cc(OC)c1OC	0.63*	-28
COC(=O)c1ccccc1NC(=O)CN(c1ccc(C)cc1)S(C)(=O)=O	0.99	11
Cc1ccc(C2CC(C(F)(F)F)n3ncc(C(=O)Nc4ccccc4C(F)(F)F)c3N2)cc1 (stereo not given)	0.99	6
CC(O)c1cccc(NC(=O)c2cc3n(n2)C(C(F)(F)F)CC(c2ccc(Cl)cc2)N3)c1 (stereo not given)	1	-3
CCC(=O)Oc1cc2oc(CC)c(-c3nc(C)cs3)c(=O)c2cc1CC	0.91	18
COc1ccc(NC(=O)CN(c2cccc([N+](=O)[O-])c2)S(=O)(=O)c2ccccc2)c(OC)c1	0.7*	28
O=C1c2ccccc2NC(c2ccc(-c3ccccc3[N+](=O)[O-])o2)N1c1ccccc1 (stereo not given)	1	6
Cc1ccc(Cl)cc1NC(=O)c1cccc(N(C)C)c1	1	5
CCOc1c(Br)cc(/C=C(\C#N)c2nn(CCO)c(N)c2C#N)cc1OC	0.79*	-25
CCOc1cc(OCC)cc(C(=O)Nc2ccc(Cl)cn2)c1	1.1	13
COC(=O)c1cc(NC(=O)c2ccc(OCc3ccccc3)cc2)cc(C(=O)OC)c1	0.95	-4
O=C1NC(=O)N(c2cccc(F)c2)C(=O)/C1=C/c1ccc(O)c(Cl)c1	1	27
Cc1ccccc1NCn1c(=S)oc2ccccc21	0.65*	13
COc1cc(C(=O)Oc2ccc3c(C)cc(=O)oc3c2C(C)=O)cc(OC)c1OC	1.2	12
N#Cc1c2c(c(N3CCCCC3)n3c1nc1ccccc13)CCC2	1	-1
COC(=O)c1c(NC(=O)COc2ccc(C)cc2C)sc2c1C(C(=O)OC)CC2 (stereo not given)	0.98	1
COc1ccc(N(CC(=O)Nc2ccc(C(=O)N3CCOCC3)cc2)S(=O)(=O)c2ccccc2)cc1	0.72*	13
COc1ccc(C(=O)CSc2ncn[nH]2)cc1[N+](=O)[O-]	1	10
Cc1cc(=O)oc2cc3cc(C)n(C)c3cc12	0.84	23
O=C(NCCNc1ccc([N+](=O)[O-])cc1)c1cccc(Br)c1	1	20
Cc1ccc(CNC(=O)C(=O)NCc2ccccc2)cc1	1.2*	9
CCc1ccc(NS(=O)(=O)c2ccc(NC(C)=O)cc2)cc1	1	6
